Compounds with a hit are over-represented: about 7.5% of the library has one in this group of screens.
RORgamma inh: ROR gamma (mouse) transcription inhibition. P51450. Drosophila S2 Gal4-RORgamma UAS-luciferase reporter, 20 h. Potency, µM (series often up to 53.6 µM), for the others: at the highest dose activity change, negative = inhibition, usual class: inhibitors. 310,000 compounds, 5.4% hits. AID 2551; also: potency is read from the fitted curve at half-maximal effect; nearly all actives have a fitted effect of over 60% in size
Target sequence (P51450 whole entry, looked up, the tested form may be a part): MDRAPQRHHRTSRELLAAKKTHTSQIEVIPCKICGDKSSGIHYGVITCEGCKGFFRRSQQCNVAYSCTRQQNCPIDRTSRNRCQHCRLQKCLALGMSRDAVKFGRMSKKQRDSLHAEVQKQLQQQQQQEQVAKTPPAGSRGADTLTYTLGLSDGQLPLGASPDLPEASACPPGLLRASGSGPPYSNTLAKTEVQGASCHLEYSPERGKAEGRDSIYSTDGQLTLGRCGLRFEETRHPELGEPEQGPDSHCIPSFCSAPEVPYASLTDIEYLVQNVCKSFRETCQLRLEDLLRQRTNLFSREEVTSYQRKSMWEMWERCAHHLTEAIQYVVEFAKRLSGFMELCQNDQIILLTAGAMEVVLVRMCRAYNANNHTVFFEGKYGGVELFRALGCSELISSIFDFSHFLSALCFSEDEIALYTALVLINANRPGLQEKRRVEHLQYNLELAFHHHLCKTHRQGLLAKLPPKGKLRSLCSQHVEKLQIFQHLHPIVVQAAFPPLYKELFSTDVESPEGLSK
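A Gal4/UAS one-hybrid system in insect cells: metallothionein-promoter Gal4–ROR gamma fusion plus Photinus luciferase reporter. Copper sulfate 700 uM final, 20 hr ambient incubation, luminescent detection after 10 min with reagent.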
TSHR antagonist: blocks TSH signaling through the human TSH receptor | TSHR-expressing cells, TSH-stimulated cAMP HTRF, 2 h; hits give low values | activity change, negative = inhibition, % at 11.5 µM | 330,000 compounds, 0.2% hits | P16473;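 active = activity change below a set negative limit, meaning inhibition stronger than a set level, cut at about -70% in these data; inconclusive = activity change between two set negative limits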
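Read-out is FRET at 665 nm (cryptate excitation 337 nm) from a cryptate-tagged anti-cAMP antibody, competed by cell cAMP against cAMP-d2. Compounds are tested on freshly harvested TSHR cells challenged with 4nM TSH (EC80) for 2 hours at 37 deg C.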
B2AR arrestin: recruits beta-arrestin to the human beta2-adrenergic receptor; 330,000 compounds, 0.02% hits; Potency, µM (top dose mostly 46.1 µM), inactives show at the top dose activation, usual class: activators; P07550; beta-arrestin recruitment to beta2AR, cell-based reporter;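 also: potency is read from the fitted curve at half-maximal effect; 0% = DMSO controls and full agonism = EC100 isoproterenol or metaproterenol; nearly all actives have a fitted effect of over 65% in size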
Gal4-VP16 FLuc: Gal4-VP16 reporter inhibition counter-screen. Drosophila S2 Gal4-VP16 UAS-luciferase, luminescence, 20 h. Potency, µM (series often up to 53.6 µM), without a hit: top-dose activity, negative = inhibition, actives largely listed as inhibitors. 310,000 compounds, 3.5% hits. AID 2546;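 also: Gal4-VP16 expression switched on by copper sulfate through the metallothionein promoter; potency is read from the fitted curve at half-maximal effect; nearly all actives have a fitted effect of over 50% in size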
ELG1 repair inh: inhibitors of ELG1-dependent DNA repair in HEK293T cells; Potency, µM (highest dose often 46.1 µM), for inactives: at the highest dose activity change, negative = inhibition, actives largely listed as inhibitors; 330,000 compounds, 2.3% hits; HEK293T ELG1-luciferase reporter, luminescence, 16 h; DNA damage induced by 5-fluorouridine; also: potency is read from the fitted curve at half-maximal effect; nearly all actives have a fitted effect of over 55% in size
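Reporter activity after DNA damage by 5-fluorouridine is monitored. Compound-treated cells incubate 16 hr at 37 °C, then ONE-Glo is added for 30 min before luminescence reading.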
Numbers without * were called inactive; ? = inconclusive; / = no result shown; [ ] = another dose, or the depositor's remark. Unless noted, calls follow the shape of the dose curve; as a rule, active = well fitted curve in the direction sought with a large enough effect; inconclusive = small, poorly fitted or top-dose-only effect, or another doubt; inactive = no such curve, though single readings can be large; an effect the other way counts as inactive or inconclusive. Unless noted, % is scaled to controls: 0 for no effect and ±100 for the full control effect.

SMILES | RORgamma inh | TSHR antagonist | B2AR arrestin | Gal4-VP16 FLuc | ELG1 repair inh
COc1ccc([N+](=O)[O-])cc1NCC(=O)Nc1cc(S(=O)(=O)N2CCCCC2)ccc1C | / | -19 | 0% | / | ?
Nc1c(C(=O)NCCN2CCOCC2)c2nc3ccccc3nc2n1-c1cccc(F)c1 | -8% | -6 | -1% | 7% | ?
CC1CCc2c(sc3ncnc(NCCN4CCOCC4)c23)C1 (centres undefined) | -6% | 0 | 0% | 20% | -3%
Cc1sc(NC(=O)C2CSC3(C)CCC(=O)N23)nc1-c1ccc(F)cc1 (centres undefined) | 20% | 6 | -1% | 1% | 18µM*
CC(=O)c1sc(NC(=O)c2cc(-c3ccccc3)nn2-c2ccccc2)nc1C | -9%[10 µM] | -49 | 0% | ? | 15µM*
S=C(NCc1cccs1)Nc1cc(Cl)cc(Cl)c1 | 13µM* | -27 | -1% | ? | ?
CCCCOC(=O)c1ccc(NC(=S)NC(=O)c2c(Cl)cnn2C)cc1 | 14µM* | -28 | -1% | ? | 2%
COc1cccc(/C=c2\s/c(=C\C(=O)C(C)(C)C)[nH]c2=O)c1 | 10µM* | -6 | 0% | ? | ?
CCCOc1ccc(CCc2n[nH]c(=S)n2Cc2ccccc2)cc1 | 2µM* | -8 | 1% | 1.3µM* | -8%
O=C(O)/C=C/c1cn(-c2ccccc2)nc1-c1ccc2c(c1)OCCO2 | ? | -12 | 0% | -2% | ?
O=C(CNC(=O)c1cccc(Br)c1)NCCc1nc2ccccc2[nH]1 | 13% | 0 | -1% | 3% | 11%
COC(=O)c1ccccc1Sc1ncnc2onc(C)c12 | 11µM* | -5 | 0% | ? | 13%
COc1ccc2[nH]c3c(c2c1)CCN1C(=O)C(CC(=O)NCCCN(C)C)C[C@H](C(=O)N2CCCCC2)[C@@]31C (some centres undefined) | / | -7 | -1% | / | 10%
Cc1cc(NC(=O)CCC(=O)N(CC(=O)NC2CCCC2)c2ccc(Cl)cc2)no1 | 22% | 19 | 1% | 17% | 6%
CCCCn1c(=S)[nH]c2ccc(N3CCOCC3)cc2c1=O | 2.2µM* | -12 | 0% | 7.1µM* | -24%
COc1ccc(-c2nc3cnc(OC)nc3n(CCC#N)c2=O)cc1 | -9% | / | / | 8% | /
CC(C)Cn1c(N)c(C(=O)COC(=O)C2Cc3ccccc3CN2S(C)(=O)=O)c(=O)n(C)c1=O (centres undefined) | / | -21 | 0% | / | 9.2µM*
Cc1c(/C=N/NC(=O)c2ccc3c(c2)OCO3)cnn1C | -20% | -5 | 0% | 0% | 5%
Cc1cc(-c2csc(Nc3ccccn3)n2)ccc1F | 1µM* | 2 | 0% | ? | ?
CC(C)[C@@H](CC(=O)N[C@@H]1CCNC[C@H]1C(=O)N[C@H](CC(=O)N[C@@H](CCC(=O)O)CC(=O)O)Cc1c[nH]c2ccccc12)NC(=O)C[C@H](CO)NC(=O)[C@@H]1CCCC[C@H]1N | 15% | / | / | 2% | /
c1cc2c3c(cccc3c1)C(N1CCCCCC1)=N2 | 7.9µM* | 2 | -1% | ? | 6%
O=C(Nc1cccc2ncccc12)c1ccc(OCc2ccccc2)cc1 | 43% | -1 | 0% | -8% | ?
COc1ccc2nc(N/C(N)=N/C(=S)Nc3ccccc3)nc(C)c2c1 | 0.79µM* | -14 | -1% | 4.5µM* | ?
CCCCCCCCCCn1c2c(c(=N)c3c1CCC3)CCC2 | 8.9µM* | -37 | 0% | 3.2µM* | ?
CC(C)(C)c1ccc(-n2ncc3c2CCCC3NC(=O)CN2CCCC2=O)cc1 (centres undefined) | ? | -36 | 0% | 7.1µM* | ?
SMILES | RORgamma inh | TSHR antagonist | B2AR arrestin | Gal4-VP16 FLuc | ELG1 repair inh
Cc1c(Cl)cccc1NC(=O)COC(=O)c1c2c(nc3ccccc13)CCN(Cc1ccccc1)C2 | 0% | 25 | 0% | -7% | 13µM*
O=S(=O)(NCc1ccccn1)c1ccccc1 | -32% | -3 | 0% | -2% | 12%
CCc1nc2ccc(C(=O)O)cc2nc1CC | 0.71µM* | -4 | 0% | ? | ?
COc1ccc(NC(=O)c2cc(-c3ccccc3Cl)on2)cc1OC | 5% | -19 | 0% | -7% | ?
COc1cccc2sc(N(CCCN(C)C)C(=O)c3ccc(S(=O)(=O)N4CCc5ccccc5C4)cc3)nc12 | -89% | -6 | -1% | 28µM* | 0%
CC(C)(C)c1ccc(-n2ncc3c2CCCC3NC(=O)CCN2CCCC2=O)cc1 (centres undefined) | 3.5µM* | -30 | 0% | 0.89µM* | -5%
Cc1cccc(C(=O)NNC(=O)C23CC4CC(CC(C4)C2)C3)c1O | 6.3µM* | -12 | 0% | ? | -12%
Cc1nc2ccccn2c1C(=O)NC1CCCc2ccccc21 (centres undefined) | ? | -26 | 0% | 13µM* | ?
CC(C)Cn1c2c(c(O)c(C(=O)Nc3ccc(F)cc3)c1=O)CCCC2 | 5% | -5 | 0% | -12% | -4%
COc1cccc(S(=O)(=O)NCc2ccc(C(=O)Nc3cccc(Cl)c3)cc2)c1 | 16% | -21 | 3% | -16% | 18µM*
COc1cccc(N2CCN(C(=S)Nc3cccc(C)c3)CC2)c1 | 7.1µM* | -7 | -1% | -28% | -2%
O=C(CSc1nc2ccccc2s1)NCCOc1ccc(Cl)cc1 | 24% | 1 | 0% | 3% | -1%
CC(=O)c1cccc(OC(=O)C2=CC=CN3CCS(=O)(=O)N=C23)c1 | / | 22 | 0% | / | 3%
C=CCn1c(SCC(=O)N2CCOCC2)nc2sc3c(c2c1=O)CCCC3 | 6% | -18 | 0% | 16% | 18µM*
COc1cc2c(cc1OC)CN(c1nc(CN3CCOCC3)nc3sc4c(c13)CCC(C)C4)CC2 (centres undefined) | 11µM* | 3 | 0% | ? | 7.3µM*
Nc1cc(=O)nc(SCC(=O)N2CCN(c3ccccc3)CC2)n1-c1ccc(F)cc1 | 15% | 9 | 0% | -4% | 1%
Cc1ccc(-n2ncc(-c3nn[nH]n3)c2N)cc1 | -5% | -9 | 0% | -2% | 19%
O=C(NCC1COc2ccccc2O1)c1cc(S(=O)(=O)N2CCOCC2)c(Cl)cc1Cl (centres undefined) | / | 5 | -2% | / | 18µM*
COCCCNC(=O)CC1C[C@H](C(=O)N2CCCCC2)[C@@]2(CCc3ccccc3)c3[nH]c4ccc(OC)cc4c3CCN2C1=O (some centres undefined) | / | -2 | -1% | / | -16%
CCOc1ccc(NC(=O)CN(C)C(=O)CSCc2cccc(C)c2)cc1OCC | / | 6 | 0% | / | -17%
CCN(CC)C(=O)c1ccc(-c2ccccc2)cc1 | 31% | 0 | 0% | -2% | ?
